From PubChem BioAssay AID504834 (National Center for Advancing Translational Sciences (NCATS), 2011)
The campaign covered roughly 320,000 compounds. About 22,000 (6.9%) were called active. About 27% were inconclusive and are not listed. The full list was thinned out, with actives kept by preference. Unmarked numbers belong to inactive results. Calls follow the shape of the dose curve; as a rule, active = well fitted inhibition curve with a large enough effect; inconclusive = small, poorly fitted or top-dose-only effect, or another doubt; inactive = no such curve, though single readings can be large or run the other way.

Experiment: Primary qHTS for delayed death inhibitors of the malarial parasite plastid, 96 hour incubation
Details: P. falciparum luciferase reporter growth; series mostly up to 28.7 µM; activity change, negative = inhibition: at the top concentration
Outline: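 Infected RBCs, 2% Hct / 0.05% parasitemia final; luciferase-reporter P. falciparum; cpd 96 h, 37 C, 5% CO2; luciferase detection reagent; luminescence.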
% is scaled to controls: 0 for no effect and ±100 for the full control effect; potency is read from the fitted curve at half-maximal effect.

Compound | activity change, negative = inhibition [%] | Potency
O=C(NCc1cccc(Cl)c1)C1CCC(=O)N(C2CC2)C1 (stereo not drawn) | 35.7 | 
O=C(/C=C/c1ccc(OCc2c(F)cccc2Cl)cc1)N1CCOCC1 |  | 10.4 µM (active)
Cn1nccc1C(=O)N1CCCC(C(=O)c2ccc(Oc3ccccc3)cc2)C1 (stereo not drawn) |  | 2.94 µM (active)
COC(=O)CC1=NN(c2ccccc2)C(=O)C1 |  | 5.22 µM (active)
COc1ccc(-n2nc(C(=O)NCC(=O)Nc3cccc(C)n3)c3ccccc3c2=O)cc1 | 19.7 | 
O=S(=O)(NCCc1ccc(Cl)cc1)c1cccs1 | 30.8 | 
COc1ccc(OCCCC(=O)OC(C)C(=O)Nc2ccccc2[N+](=O)[O-])cc1 (stereo not drawn) | 30.3 | 
CN1CCN(c2ncc3c(n2)CC(c2ccccc2F)CC3=O)CC1 (stereo not drawn) | 40.8 | 
O=C(NCc1ccc2c(c1)OCO2)c1ccc2c(c1)C(=O)N(CC1CCCO1)C2=O (stereo not drawn) | -1.01 | 
Cc1nn(C)c(C)c1NS(=O)(=O)c1ccc(OC(F)(F)F)cc1 | 3.16 | 
O=C(CCC(=O)c1cccs1)NC1CCCCCC1 | 321 | 
COc1cc(OC)c(-n2cc(-c3ccc(Cl)cc3)[nH]c2=O)cc1Cl | 55.8 | 
COc1ccc(CCNCc2c(-c3ccccc3)n(C)c3ccccc23)cc1 |  | 10.4 µM (active)
COc1ccc(C(=O)CN(C(=O)c2ccc(Cl)cc2)N2C(=O)c3ccccc3C2=O)cc1 | -5.05 | 
Cc1ccc(S(=O)(=O)N2CCN(C(=O)c3ccccc3-c3nc4ccccc4s3)CC2)c(C)c1 | -14.7 | 
Cc1nc(C)c(-c2nnc(-c3cccc(S(=O)(=O)N(C)C)c3)o2)cc1C(=O)NN | 11.1 | 
CN(Cc1nc2ccccc2s1)C(=O)c1ccc(F)cc1 | 18.1 | 
CC1CCCCC1NC(=O)/C(C#N)=C/C=C/c1ccccc1[N+](=O)[O-] (stereo not drawn) |  | 11.7 µM (active)
Cc1cc(OCCN2CCCC2)cc(C(C)C)c1 |  | 10.4 µM (active)
CC(NC(=O)C(=O)Nc1nccs1)c1ccccc1 (stereo not drawn) | 17.2 | 
CCOc1cc(/C=C/c2nc3ccccc3c(=O)[nH]2)cc(Br)c1OC | -29.4 | 
CCn1nc(C)cc1C(=O)N1CCCC(C(=O)c2cccc(OC)c2)C1 (stereo not drawn) | 20.3 | 
Cc1ccc(NC(=S)NC2CCCC2)cc1 | 60.3 | 
CCOC(=O)c1c(CNCc2ccccc2F)c2sc(C)cc2n1C | -9.14 | 
COCCn1c(SCC(=O)Nc2nc(C)cs2)nnc1C(C)C | 33.8 | 
O=C(NCc1ccc(F)cc1)C1CCC(CNc2c(N3CCOCC3)c(=O)c2=O)CC1 (stereo not drawn) | -22.9 | 
COc1ccc(C(CNC(=O)c2cccc(S(=O)(=O)Nc3ccccc3Cl)c2)N2CCOCC2)cc1 (stereo not drawn) | -29.2 | 

Compound | activity change, negative = inhibition [%] | Potency
COc1cc(Nc2nc3ccc(Cl)cc3n3cnnc23)cc(OC)c1OC | 7.11 | 
COc1cc2c(C(=O)O)c(C)n(C)c2c2ccccc12 | 11.3 | 
CCOc1ccc(/C=N\NC(=O)c2c(C)nc3cc(C)ccn23)cc1 | 10.6 | 
Cc1ccc(C(=O)N2CCCC(c3ccccc3)=N2)cc1 | -22.4 | 
Cn1c(=O)c2c(nc(NCc3ccccc3)n2CC(N)=O)n(C)c1=O | 23.9 | 
CSc1ccc(CNCCN2CCOCC2)cc1 | -19 | 
COC(=O)c1ccc(C23CC4(C2)[C@H](CN(Cc2cccnc2)[C@@H]4c2ccccc2)C3c2ccc(Cl)nc2)cc1 (stereo partly drawn) |  | 2.33 µM (active)
CCc1ccc(S(=O)(=O)Nc2ccc(C)c(NS(C)(=O)=O)c2)cc1 | 4.07 | 
COc1ccc(S(=O)(=O)NC(C)C)cc1C(=O)NC1CCCCC1 | -13.1 | 
COc1cc(CN2CCC(n3nccc3NC(=O)CCCc3ccccc3)CC2)ccc1O | 15.5 | 
Nc1ccccc1Sc1ccc(C(F)(F)F)cc1[N+](=O)[O-] | 3.57 | 
COc1ccc(/C=N/Nc2cc(N3CCOCC3)nc(C)n2)c(OC)c1 | -10.6 | 
COc1cccc(-c2noc(C3CCCN(C(=O)c4ccc(F)cc4)C3)n2)c1 (stereo not drawn) | 84 | 
Cc1ccc(Cc2nnc(SCC(=O)Nc3ccc(C)cc3C)[nH]c2=O)cc1 | 31.1 | 
CCn1c(SCC(=O)Nc2sc(C)c(C)c2C#N)nnc1C1CC1 | 4.09 | 
COc1ccc(C(=O)C2CCCN(Cc3ccc4nonc4c3)C2)c(C)c1 (stereo not drawn) | 3.69 | 
Cc1ccc(S(=O)(=O)Oc2ccc(/C=N/NC(=O)c3ccncc3)cc2)cc1 | 40.8 | 
CC(=O)N1c2ccc(S(=O)(=O)N3CCCC(C(=O)Nc4cccc(Cl)c4)C3)cc2CC1C (stereo not drawn) | -15.3 | 
CCn1c(SCC(=O)NNC(=O)c2ccc(OC)cc2)nnc1C(C)C | -16.7 | 
CCOc1ccc2nc(NCCNS(=O)(=O)c3ccccc3)c(C#N)cc2c1 |  | 13.1 µM (active)
CNc1nc(-c2ccccc2)cc(-c2ccccc2)n1 | -21.4 | 
Cc1csc(=O)n1CC(=O)OCC(=O)N(CC(C)C)c1c(N)n(Cc2ccccc2)c(=O)[nH]c1=O | 22.2 | 
CC(=O)c1ccc(NC(=O)Cn2c(=O)oc3ccccc32)cc1 | 0.355 | 
Cc1ccc(NC(=S)N2CCCC(c3ccccc3)=N2)cc1 | 12.4 | 
CCOC(=O)N1CCN(Cc2nc3c(c(=O)n(C)c(=O)n3C)n2Cc2ccccc2)CC1 |  | 13.1 µM (active)
O=C1C=C(c2cccc(Cl)c2O)C[C@@H](c2ccc(F)cc2)C1 |  | 4.65 µM (active)
